We go through seven compounds from PubChem BioAssay (NCI).

Each structure is given as a SMILES string. Compounds without any hit were thinned out: in the full panel of roughly 83,000, 20% have a hit.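 Values shown are percent growth following 48 h exposure of cells in 96-well plates to a single concentration of compound; below 10 was considered active.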 A number with no mark means an inactive call. Calls of active or inactive are those of the source.

What all share (assay): NCI-60 one-dose screen, 48 h (100 = growth as untreated, 0 = no growth, -100 = all killed)
Holding throughout (conditions): 10 µM unless noted

Assay [1] relates to NCI-H23 lung.
For assay [2], the system named is NCI-H226 lung.
Assay [3] deals with NCI-H322M lung.
In assay [4] the test system is HOP-62 NSCLC.
The subject of assay [5] is NCI-H460 lung.
Assay [6] deals with HOP-92 NSCLC.
The subject of assay [7] is NCI-H522 lung.
Assay [8] concerns A549/ATCC NSCLC.
Assay [9] deals with 786-0 renal.
Assay [10] concerns COLO 205 colon.
For assay [11], the system named is DU-145 prostate.
The subject of assay [12] is K-562 leukemia.
For assay [13], the system named is MALME-3M melanoma.
Assay [14] deals with MDA-MB-231 breast.
Assay [15] has as its system RXF 393 renal.
Assay [16] has as its system SF-268 CNS.
In assay [17] the test system is SF-295 CNS.
For assay [18], the system named is SF-539 CNS.
In assay [19] the test system is UACC-257 melanoma.
Assay [20] deals with M14 melanoma.

As to `COc1ccc(/C(=N\NC(N)=S)c2ccc(Cl)cc2)cc1OC`, the growth is 27.4% in assay [1]; 51.6% in [2]; 53.6% in assay [3]; 27.5% in assay [4]; 12% in assay [5]; 48.6% in assay [6]. Moreover, the growth in assay [7] was -10% (active); in [8] it was 42.4%; in assay [9], 42.1%; in assay [10] it was 0.963% (active); in assay [11], 37.5%; in assay [12] it was 19%. Also, the growth in [13] is 30.8%; in assay [14], 16.8%; in [15], 25.1%; in assay [16], 45%; in assay [17] it was 13.4%; in assay [18], 14.2%. In addition, the growth in [19] is 42.9%; in assay [20], -4.37% (active).
Turning to `Cc1[nH]c(C(=O)Nc2ccc(S(=O)(=O)N3CCCCC3)cc2OCCOCCOCCOCCOCCOCCOCCOCCOCCOc2cc(S(=O)(=O)N3CCCCC3)ccc2NC(=O)c2[nH]c(C)c3c2CCCCC3=O)c2c1C(=O)CCCC2`, the growth in assay [1] was 20.8%; in [2], -2.37% (active); in assay [3], 34.1%; in assay [4] it was 12.5%; in assay [5] it was 35.6%; in assay [6], 16.9%. Also, the growth was 0.322% (active) in assay [7]; 24.1% in assay [8]; 40.2% in assay [9]; -30.3% (active) in [10]; 47.3% in [11]; 19.2% in assay [12]. The growth is 3.69% (active) in assay [13]; 11.6% in [14]; 47% in [15]; 44.3% in [16]; 30.8% in [17]; 14.1% in assay [18]. Also, the growth in [19] was -27% (active); in assay [20], 14%.
For `CCCCCN1C(=O)/C(=c2\sc3n(c2=O)C2C(NN=3)N(CC)C(=O)N2CC)c2cccc(C)c21` (stereo not given), the growth is 70% in assay [1]; 42.4% in assay [2]; 82.7% in assay [3]; 44.2% in [4]; 30.9% in assay [5]; 70.2% in assay [6]. Besides, the growth in assay [7] is 30.4%; in assay [8], 68.6%; in [9], 76%; in assay [10], 38.7%; in assay [11], 76.6%; in assay [12], 16.2%. Further, the growth in assay [13] is 51.6%; in assay [14], 62.4%; in [15], 15.1%; in assay [16] it was 56.9%; in assay [17] it was 45%; in assay [18], 23.8%. For the same compound, the values for the growth in assay [19] and in assay [20] were 79.8% and 51.4%, respectively.
Turning to `CCc1cc2c(cc1Cl)nc1c(=O)[nH]c(=O)nc-1n2CCOCC(C)C`, the growth is 67.7% in assay [1]; 39.4% in [2]; 54.9% in assay [3]; 100% in assay [4]; 49.3% in assay [5]; 126% in [6]. Also, the growth in [7] is 55.6%; in assay [8], 67.1%; in assay [9] it was 70.3%; in [10], 21.3%; in assay [11] it was 95%; in assay [12] it was 42.1%. Moreover, the growth in assay [13] was 2.24% (active); in [14], 55.8%; in [15] it was 80.5%; in [16], 80%; in assay [17] it was 60%; in assay [18], 79.3%. For the same compound, the growth in [19] was 36.6%; in assay [20], 49.4%.
In the case of `Brc1cc(-c2cc(-c3ccc4c(c3)OCCO4)[nH]n2)cs1`, the growth in [1] was 52.2%; in assay [2] it was 74%; in assay [3] it was 70.8%; in assay [4], 61%; in [5], 24.1%; in [6], 65.2%. For the same compound, the growth in assay [7] is 29.6%; in assay [8], 42.8%; in assay [9], 79.2%; in [10], 57.8%; in assay [11] it was 54.2%; in assay [12], 15%. Further, the growth in assay [13] was 35.5%; in assay [14] it was 51.6%; in [15], 47.5%; in [16], 62.6%; in assay [17], 41.7%; in assay [18] it was 41%. For the same compound, the growth in [19] was 76.4%; in assay [20], 35%.
For the compound `NC(=O)c1c(NC(=O)c2ccc(C(F)(F)F)cc2)sc2c1CCC(=O)C2`, the growth was -6.8% (active) in [1]; -24% (active) in assay [2]; 92.1% in assay [3]; 13.5% in assay [4]; 19.1% in assay [5]; -25.3% (active) in [6]. For the same compound, the growth in [7] is -25.9% (active); in [8], 12.1%; in assay [9], 24.5%; in [10], -64.7% (active); in [11], 59%; in assay [12], 7.94% (active). Also, the growth in assay [13] was -22.4% (active); in assay [14] it was -14.5% (active); in [15] it was -5.39% (active); in assay [16] it was 13.2%; in assay [17], 4.24% (active); in assay [18], -74.3% (active). The figures for the growth in assay [19] and in assay [20] were -18% (active) and -22% (active), respectively.
For `CSc1ccc(/C(=N/N=C(N)N)c2ccc(Cl)cc2)cc1`, the growth is 12.6% in [1]; 27% in assay [2]; 30.1% in assay [3]; 6.91% (active) in [4]; -12.7% (active) in assay [5]; -4.16% (active) in [6]. Moreover, the growth in assay [7] is -41.9% (active); in assay [8], 4.66% (active); in assay [9], 4.8% (active); in assay [10], -89.4% (active); in [11] it was 9.65% (active); in assay [12], 1.76% (active). The growth in assay [13] was 22.5%; in assay [14], 7.57% (active); in [15], 16.5%; in assay [16], 19.3%; in [17] it was 8.73% (active); in [18], -10.3% (active). Also, the growth was 57.8% in [19] and -90.9% (active) in assay [20].
